This is an account of results in PubChem BioAssay.

Experiment [1] concerns the target Cell division control protein 42 homolog (Homo sapiens) (UniProt P60953). Nature of the experiment: activated mutant Cdc42 GTP-binding inhibitors, dose response, biochemical, multiplex bead flow cytometry, Bodipy-FL-GTP (AID 1333;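 active = fitted half-maximal concentration within the tested dose range, moderate curve steepness, a statistically real signal drop, and little compound fluorescence or tag-binding interference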).
The target is the same in experiment [2]. The experiment is described as follows: wildtype Cdc42 GTP-binding inhibitors, dose response, biochemical, multiplex bead flow cytometry, Bodipy-FL-GTP (AID 1334;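 active = fitted half-maximal concentration within the tested range, moderate curve steepness, significant signal drop, and little compound fluorescence or bead-linkage interference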). Conditions: bead-based flow cytometry, Bodipy-FL-GTP binding to GST-Cdc42; at 100 µM (top of the series) unless noted. On the technique in general: In flow cytometry, cells or beads pass a laser one at a time.

Experiment [3] concerns the target GTPase HRas (Homo sapiens) (UniProt P01112). Nature of the experiment: inhibitors of GTP binding to wildtype Ras, dose response, biochemical, multiplex bead flow cytometry (AID 1335;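 active = fitted half-maximal concentration within 10 nM to 100 µM, steepness 0.5 to 2, significant signal drop, low assay interference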). Conditions: bead-based flow cytometry, Bodipy-GTP binding to GST-Ras; at 100 µM (top of the series) unless noted.
Experiment [4] concerns Ras-related protein Rab-7a (dog), GTP binding. Nature of the experiment: Rab7 GTP binding inhibitors, potency, dose response, biochemical, wildtype, multiplex bead flow cytometry (AID 1336; call rule not given here).
The target in experiment [5] is Ras-related C3 botulinum toxin substrate 1 (Homo sapiens) (UniProt P63000). Nature of the experiment: wildtype Rac1 GTP binding inhibitors, dose response, biochemical, multiplex bead flow cytometry (AID 1340). The conditions noted are these: GST-Rac1 beads, Bodipy-FL-GTP binding; at 100 µM (top of the series) unless noted.
Experiment [6] concerns the target GTPase HRas (Homo sapiens) (UniProt P01112). The experiment is described as follows: activated Ras mutant GTP binding inhibitors, dose response, biochemical, multiplex bead flow cytometry (AID 1341;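 active = dose-response curve with midpoint inside the tested range, moderate steepness, significant amplitude and little compound fluorescence or bead-attachment interference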;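 note: GST-tagged constitutively activated Ras mutant immobilized on beads and multiplexed with other GTPases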).

For part of these data: Entries with a potency or affinity are not part of this list. Active and inactive are the calls of the source.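 Rule for the calls, unless noted: active = dose curve with midpoint inside tested range, moderate steepness, plateau gap beyond fit error, low compound glow and bead-link interference; inactive = the rest.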

Sequence of GTPase HRas (Homo sapiens) (P01112 whole entry, looked up): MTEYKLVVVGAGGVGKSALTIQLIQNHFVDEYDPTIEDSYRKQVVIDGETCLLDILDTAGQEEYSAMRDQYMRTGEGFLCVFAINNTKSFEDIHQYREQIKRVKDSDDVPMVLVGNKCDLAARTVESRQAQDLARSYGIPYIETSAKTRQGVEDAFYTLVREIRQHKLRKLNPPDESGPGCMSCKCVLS
Sequence of Cell division control protein 42 homolog (Homo sapiens) (P60953 whole entry, looked up): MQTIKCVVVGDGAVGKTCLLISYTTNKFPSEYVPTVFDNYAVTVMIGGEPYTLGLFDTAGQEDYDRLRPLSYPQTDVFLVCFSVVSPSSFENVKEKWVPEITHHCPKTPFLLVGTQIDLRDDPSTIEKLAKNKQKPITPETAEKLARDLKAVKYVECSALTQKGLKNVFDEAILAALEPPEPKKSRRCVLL

Consider `Cc1noc(/C=C/c2ccc(-c3ccccc3Cl)o2)c1[N+](=O)[O-]`, for which the outcome in experiment [1], in experiment [4] and in experiment [6] was inactive. The fluorescence, percent of control (lower = inhibition) in experiment [2] was 125%. Also, in experiment [3], the GTP binding, percent of control worked out at 171%. In addition, the GTP binding signal, raw median fluorescence (lower = inhibition) (MCF (arbitrary fluorescence units)) in experiment [5] came out at 199.

For `Cc1cc(C(=O)NC(=S)Nc2cccc(C(=O)O)c2C)ccc1[N+](=O)[O-]`, the compound was classed as inactive in experiment [1], in experiment [4] and in experiment [6]. Further, the fluorescence, percent of control (lower = inhibition) in experiment [2] turned out to be 37.3%. The GTP binding, percent of control in experiment [3] turned out to be 85.8%. In experiment [5], this compound registered a GTP binding signal, raw median fluorescence (lower = inhibition) (MCF (arbitrary fluorescence units)) of 272.

Consider `COc1ccc(CNc2nc3ccccc3n2Cc2ccc(C)cc2)cc1OC`, for which the call in experiment [1], in experiment [4] and in experiment [6] was inactive. The fluorescence, percent of control (lower = inhibition) in experiment [2] was determined as 73%. In experiment [3], this compound had a GTP binding, percent of control of 73.9%. The compound further displayed a GTP binding signal, raw median fluorescence (lower = inhibition) (MCF (arbitrary fluorescence units)) in experiment [5] of 343.

For `COc1ccc(Nc2ccccc2C(=O)O)cc1`, the outcome in experiment [1], in experiment [4] and in experiment [6] was inactive. In addition, the fluorescence, percent of control (lower = inhibition) in experiment [2] worked out at 45.2%. In experiment [3], this compound showed a GTP binding, percent of control of 92.5%. This compound had a GTP binding signal, raw median fluorescence (lower = inhibition) (MCF (arbitrary fluorescence units)) in experiment [5] of 262.

With `O=C(O)c1cc([N+](=O)[O-])ccc1NCc1ccccc1`, the compound was called inactive in experiment [1], in experiment [4] and in experiment [6]. The fluorescence, percent of control (lower = inhibition) in experiment [2] stood at 121%. In experiment [3], this compound came in with a GTP binding, percent of control of 149%. For the same compound, the GTP binding signal, raw median fluorescence (lower = inhibition) (MCF (arbitrary fluorescence units)) in experiment [5] was 105.

Turning to `CCCn1cc(CN2CCCC(CNC(=O)c3ccc(F)cc3)C2)c(C)n1` (stereo not given), the call in experiment [1], in experiment [4] and in experiment [6] was inactive. Moreover, the fluorescence, percent of control (lower = inhibition) in experiment [2] turned out to be 37.6%. In experiment [3], this compound registered a GTP binding, percent of control of 85.7%. Moreover, the GTP binding signal, raw median fluorescence (lower = inhibition) (MCF (arbitrary fluorescence units)) in experiment [5] was determined as 247.

As for `COc1cc2[nH]c(=S)nc(NCCC(C)C)c2cc1OC`, the outcome in experiment [1], in experiment [4] and in experiment [6] was inactive. Also, in experiment [2], the fluorescence, percent of control (lower = inhibition) worked out at 29.1%. Further, the GTP binding, percent of control in experiment [3] came to 55.6%. The GTP binding signal, raw median fluorescence (lower = inhibition) (MCF (arbitrary fluorescence units)) in experiment [5] was 123.

For `Cc1n[nH]c(=S)c2nn(-c3ccccc3F)c(C)c12`, the result in experiment [1], in experiment [4] and in experiment [6] was inactive. The fluorescence, percent of control (lower = inhibition) in experiment [2] is 48.5%. Moreover, the GTP binding, percent of control in experiment [3] came to 62.5%. The same compound gave a GTP binding signal, raw median fluorescence (lower = inhibition) (MCF (arbitrary fluorescence units)) in experiment [5] of 179.

Turning to `COc1cc(/C=N/NC(=S)Nc2cccnc2)cc(OC)c1O`, the outcome in experiment [1], in experiment [4] and in experiment [6] was inactive. For the same compound, the fluorescence, percent of control (lower = inhibition) in experiment [2] came to 31.8%. Further, in experiment [3], the GTP binding, percent of control was found to be 72%. For the same compound, the GTP binding signal, raw median fluorescence (lower = inhibition) (MCF (arbitrary fluorescence units)) in experiment [5] was determined as 163.

With `CC(C)Sc1nc(-c2ccccc2)cc(=O)[nH]1`, the outcome in experiment [1], in experiment [4] and in experiment [6] was inactive. Besides, the fluorescence, percent of control (lower = inhibition) in experiment [2] worked out at 88.8%. Moreover, in experiment [3], the GTP binding, percent of control was 156%. Also, in experiment [5], the GTP binding signal, raw median fluorescence (lower = inhibition) (MCF (arbitrary fluorescence units)) was 170.

Regarding `N#C/C(=C/c1ccc(-c2ccccc2)o1)c1nc(-c2cccs2)cs1`, the outcome in experiment [1], in experiment [4] and in experiment [6] was inactive. In addition, the fluorescence, percent of control (lower = inhibition) in experiment [2] is 96.4%. In experiment [3], this compound came in with a GTP binding, percent of control of 107%. The same compound yielded a GTP binding signal, raw median fluorescence (lower = inhibition) (MCF (arbitrary fluorescence units)) in experiment [5] of 228.

Turning to `COc1cc(C(=S)NCc2ccccc2)cc(Br)c1O`, the outcome in experiment [1], in experiment [4] and in experiment [6] was inactive. In addition, in experiment [2], the fluorescence, percent of control (lower = inhibition) was 23.5%. For the same compound, the GTP binding, percent of control in experiment [3] is 56.3%. The compound also yielded a GTP binding signal, raw median fluorescence (lower = inhibition) (MCF (arbitrary fluorescence units)) in experiment [5] of 246.

Take `O=C1OC(c2ccc(F)cc2)=C/C1=C\c1ccc([N+](=O)[O-])o1`: the outcome in experiment [1], in experiment [4] and in experiment [6] was inactive. Also, the fluorescence, percent of control (lower = inhibition) in experiment [2] was found to be 49.1%. For the same compound, the GTP binding, percent of control in experiment [3] was 91.4%. The compound also registered a GTP binding signal, raw median fluorescence (lower = inhibition) (MCF (arbitrary fluorescence units)) in experiment [5] of 283.

As to `C=CCc1ccccc1OCc1cccc(C(=O)O)c1`, the outcome in experiment [1], in experiment [4] and in experiment [6] was inactive. For the same compound, the fluorescence, percent of control (lower = inhibition) in experiment [2] worked out at 78.7%. The compound further yielded a GTP binding, percent of control in experiment [3] of 99.3%. The GTP binding signal, raw median fluorescence (lower = inhibition) (MCF (arbitrary fluorescence units)) in experiment [5] is 56.1.

As to `Cc1ccccc1NC(=O)C1CCCN1S(=O)(=O)c1cccc2cccnc12` (stereo not given), the compound was classed as inactive in experiment [1], in experiment [4] and in experiment [6]. The fluorescence, percent of control (lower = inhibition) in experiment [2] was determined as 39.1%. Besides, in experiment [3], the GTP binding, percent of control was 84.8%. This compound had a GTP binding signal, raw median fluorescence (lower = inhibition) (MCF (arbitrary fluorescence units)) in experiment [5] of 322.
